From PubChem
Only some compounds are listed: those with a hit (about 1.3% of all), similar ones and a draw of the others.
Vaccinia mCherry: vaccinia inhibition (mCherry reporter). Potency, µM (top dose mostly 36.5 µM), hits mostly inhibitors. Vaccinia virus mCherry reporter infection, fluorescence. actives 0.63% (n = 310,000); calls by dose curve; tested in A549 cells; note: nearly all actives have a fitted effect of over 35% in size
AmpC detergent: blocks E. coli AmpC beta-lactamase in detergent assay; P00811; AmpC hydrolysis of nitrocefin, absorbance 480 nm, 0.01% Triton; Potency, µM (doses to about 114 µM), most hits filed as inhibitors; actives 0.041% (n = 370,000); AID 485294; note: nearly all actives have a fitted effect of over 25% in size
Target sequence (P00811 whole entry, looked up): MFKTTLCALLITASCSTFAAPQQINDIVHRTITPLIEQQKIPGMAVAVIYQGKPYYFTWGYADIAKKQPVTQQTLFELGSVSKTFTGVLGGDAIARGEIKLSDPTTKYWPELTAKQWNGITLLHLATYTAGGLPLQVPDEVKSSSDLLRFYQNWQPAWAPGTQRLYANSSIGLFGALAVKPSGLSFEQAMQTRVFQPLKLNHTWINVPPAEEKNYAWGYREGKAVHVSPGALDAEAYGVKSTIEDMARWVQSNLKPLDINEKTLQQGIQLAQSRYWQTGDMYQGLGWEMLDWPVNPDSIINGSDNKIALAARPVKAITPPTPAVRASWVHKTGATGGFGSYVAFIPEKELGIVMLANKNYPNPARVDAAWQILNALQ
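20 mM phosphate pH 7.0 + 0.01% (detergent screen) or 0.0001% Triton X-100; 5.3 nM AmpC reagent; cpd preinc 15 min RT; nitrocefin (800 uM stock) to start; A480 q20 s × 4 min; Activity was normalised to no-enzyme and no-compound control wells.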
SARS PLpro yeast: SARS-CoV PLP inhibition in yeast | actives 0.19% (n = 330,000) | Potency, µM (top dose mostly 32.9 µM), most hits filed as activators | S. cerevisiae expressing SARS-CoV PLpro, growth rescue | AID 485353; calls by dose curve; note: nearly all actives have a fitted effect of over 55% in size
Vaccinia Venus: inhibitors of vaccinia virus (Venus reporter) | Vaccinia virus Venus reporter expression, fluorescence | Potency, µM (titrated, usually from 36.5 µM), most hits filed as inhibitors | actives 0.46% (n = 330,000) | AID 720580; calls by dose curve; tested in A549 cells; note: nearly all actives have a fitted effect of over 30% in size
AmpC no deterg: AmpC beta-lactamase inhibition without detergent. P00811. AmpC nitrocefin hydrolysis, absorbance 480 nm, 0.0001% Triton. Potency, µM (doses to about 57.1 µM), usual class: inhibitors. actives 0.52% (n = 330,000). AID 485341; note: nearly all actives have a fitted effect of over 20% in size
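AmpC (5.3 nM in the dispensed reagent) in 20 mM phosphate pH 7.0 with 0.01% (detergent screen) or 0.0001% Triton X-100 was preincubated with compounds for 15 min at room temperature. Nitrocefin was then added from an 800 uM solution, and hydrolysis was followed at 480 nm.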
Hits are given with their value; . = inactive; ? = inconclusive; / = no result given; [ ] = dose if it differs, or a comment. Unless noted, calls come from the whole dose curve; as a rule, active = well fitted curve in the direction sought with a large enough effect; inconclusive = small, poorly fitted or top-dose-only effect, or another doubt; inactive = no such curve, though single readings can be large; an effect the other way counts as inactive or inconclusive.

SMILES | Vaccinia mCherry | AmpC detergent | SARS PLpro yeast | Vaccinia Venus | AmpC no deterg
N#CC1(NC(=O)CN2C(=O)c3ccccc3C2=O)CCCCC1 | / | . | . | / | .
COc1cccc(C(=O)c2sc(Nc3ccc(F)c(Cl)c3)nc2N)c1 | . | . | / | . | /
O=C(c1cnsn1)N1CCOc2ccc(CN3CCOCC3)cc2C1 | . | / | / | . | /
COc1ccc(CCn2c(SCC(=O)Nc3cc(C)on3)nc3ccsc3c2=O)cc1OC | / | . | . | / | 0.316µM
COc1cc2nc(N(C)C)c(CNCc3cccc4ccccc34)cc2c(OC)c1OC | . | / | / | . | /
Cc1c(C(=O)NCCSCc2ccccc2Cl)cccc1[N+](=O)[O-] | / | . | . | / | 0.251µM
N#CCC(=O)Nc1ccc(C(=O)OCC(=O)N=c2sccn2Cc2ccccc2Cl)cc1 | . | . | . | . | 10µM
CN(C)C(CNC(=O)c1ccc(NC(=O)CC#N)cc1)c1ccccc1 (configuration not stated) | . | . | . | . | .
Cc1ccccc1N1C(=O)/C(=C/c2ccco2)C(=O)NC1=S | / | 44.7µM | . | / | 7.08µM
CC(C)c1ccc(S(=O)(=O)/N=C2/C=C(Sc3ncn[nH]3)C(=O)c3ccccc32)cc1 | 11.2µM | . | . | ? | .
CC(NS(=O)(=O)OCC(Cl)(Cl)Cl)c1ccc(C(C)(C)C)cc1 (configuration not stated) | 11.2µM | . | . | 20µM | .
COc1cc(/C=c2\[nH]c(=O)/c(=C/c3cc(OC)c(OC)c(OC)c3)[nH]c2=O)cc(OC)c1OC | . | / | / | . | /
COc1cccc(C(=O)c2sc(NC(C)C)nc2N)c1 | / | . | . | 7.08µM | .
Cc1ccc(S(=O)(=O)/N=C2/C=C(Sc3ncn[nH]3)C(=O)c3ccccc32)c(C)c1 | / | . | . | / | 25.1µM
O=C(O)/C=C\C(=O)Nc1ccc(Oc2ccccc2)cc1 | / | . | . | / | .
COc1ccccc1CN1CCC(n2cc(C(=O)N3CCCCC3)nn2)CC1 | . | / | / | . | /
N#CCC(=O)Nc1ccc(C(=O)NCCC(c2ccccc2)c2ccccc2)cc1 | . | . | . | . | 7.94µM
Cn1c(N)c(C(=O)CCl)c(=O)n(Cc2ccccc2)c1=O | . | . | . | ? | .
COc1ccc(Nc2nc(N)c(C(=O)c3ccc(OC)cc3)s2)cc1 | 1.78µM | . | . | . | .
CCn1c2ccccc2c2cc(NC(=O)COC(=O)c3ccc(NC(=O)CC#N)cc3)ccc21 | ? | . | . | ? | 31.6µM
C/C(=N\Nc1nc2ccccc2s1)c1ccc(Br)s1 | . | . | . | . | .
COc1ccc([C@]23Cc4cc(OC)c(OC)cc4C(O2)c2c(cc(C)n(Cc4ccccc4)c2=O)O3)cc1 | / | .[22.9 µM] | .[6.58 µM] | / | .[11.4 µM]
N#CC1(NC(=O)Cn2ncc(Cl)c(Cl)c2=O)CCCCC1 | ? | . | . | ? | 25.1µM
Cc1ccc(S(=O)(=O)/N=C2/C=C(Sc3ncn[nH]3)C(=O)c3ccccc32)cc1 | 2.82µM | . | . | 7.08µM | .
COc1ccc(Nc2nc(N)c(C(=O)c3ccc(F)cc3)s2)cc1 | ? | . | . | ? | .
SMILES | Vaccinia mCherry | AmpC detergent | SARS PLpro yeast | Vaccinia Venus | AmpC no deterg
Cc1cc(C)c(O)c(CN(C)Cc2cc(Cl)cc(Cl)c2O)c1 | 2.82µM | / | / | ? | /
O=C1N=c2ccccc2=C1c1sc(NS(=O)(=O)c2ccccc2)nc1O | . | . | . | . | .
O=C(O)/C=C/C(=O)Nc1ccc(C2(c3ccc(NC(=O)/C=C/C(=O)O)cc3)c3ccccc3-c3ccccc32)cc1 | / | . | . | / | 12.6µM
COc1ccc(-n2c(CNC(=O)c3ccc(OC)cc3OC)nnc2SC)cc1 | . | / | / | . | /
COc1ccc(/C=C/C(=O)NCC2Cc3cccc(-c4nc(C)cnc4C)c3O2)cc1OC (configuration not stated) | . | / | / | . | /
Cn1c(=O)c(C(=O)CCl)c(N)n(Cc2ccccc2)c1=O | ? | . | . | 12.6µM | .
Cc1c(C(=O)NCCSCc2c(Cl)cccc2Cl)cccc1[N+](=O)[O-] | / | . | . | / | .
CCn1c2ccccc2c2cc(NC(=O)COC(=O)c3ccccc3F)ccc21 | 10µM | . | . | ? | .
COc1ccc(CCn2c(SCC(=O)Nc3cc(C)on3)nc3ccccc3c2=O)cc1OC | . | . | . | . | .
CC(=NNc1nc2ccccc2s1)c1ccncn1 | 2.82µM | / | / | ? | /
N#C/C(=C(/O)COC(=O)CSc1ccc(Cl)cc1)c1nc2ccccc2[nH]1 | . | . | . | . | .
Cc1c(C(=O)NCC2(N3CCOCC3)CCCC2)cnn1-c1nccc(-c2ccccc2F)n1 | . | / | / | . | /
CCOc1ccc(-n2ccc(=O)c(C(=O)Nc3ccc(S(=O)(=O)Nc4nccs4)cc3)n2)cc1 | / | . | . | / | .
O=C(O)c1ccc2c(c1)C(=O)N(c1ccc(Cl)cn1)C2=O | . | ? | . | . | 0.631µM
CCOc1cc(/C=C2/NC(=O)N(Cc3ccccc3F)C2=O)ccc1O | / | . | . | . | .
COc1cc(/C=C2/NC(=O)N(Cc3ccccc3F)C2=O)cc(OC)c1O | 5.01µM | . | . | . | .
CCOc1ccc(N2C(=O)/C(=C/c3ccco3)C(=O)NC2=S)cc1 | / | ? | . | / | 12.6µM
O=C1NC(=O)C(Cc2ccccc2F)(C2CCN(Cc3cccn3-c3cccnc3)CC2)N1 (configuration not stated) | . | / | / | . | /
O=C(Nc1ccc(S(=O)(=O)Nc2nccs2)cc1)c1nn(-c2ccc(F)cc2)ccc1=O | / | . | . | / | 10µM
Cc1ncc2c(c1CNC(=O)c1ccc3c(c1)OCO3)CCN(C(=O)/C=C/c1ccc(Cl)cc1)C2 | . | / | / | . | /
COc1ccccc1C(=O)N[C@@H]1c2ccccc2C2(CCN(C(=O)c3ccnn3C)CC2)[C@H]1OC | . | / | / | . | /
O=C1N=c2ccccc2=C1c1sc(NS(=O)(=O)Cc2ccccc2)nc1O | / | . | . | / | 3.55µM
Cc1cc(SCC(=O)OC/C(O)=C(\C#N)c2nc3ccccc3[nH]2)c(C)cc1Br | . | . | . | . | 10µM
CC(=O)N(O)c1ccc(/C=C2\C=Cc3ccccc32)cc1 | . | / | / | . | /
CCN(Cc1cccc(S(=O)(=O)O)c1)c1ccc(C(=C2C=CC(=[N+](CC)Cc3cccc(S(=O)(=O)O)c3)C=C2)c2ccccc2S(=O)(=O)[O-])cc1 | ? | / | / | . | /
SMILES | Vaccinia mCherry | AmpC detergent | SARS PLpro yeast | Vaccinia Venus | AmpC no deterg
Cc1ccnc(NCc2cc(Cl)cc(Cl)c2O)c1 | . | / | / | . | /
O=C(O)c1ccc2c(c1)C(=O)N(c1ccc([N+](=O)[O-])cn1)C2=O | . | ? | . | . | .
Cc1cc(SCC(=O)N2CCCC2=O)nc2c(C)cccc12 | . | . | / | . | .
Cc1cc(SCC(=O)NC2(C#N)CCCCC2)nc2c(C)cccc12 | . | . | . | . | 31.6µM
CCN(Cc1cccc(S(=O)(=O)O)c1)c1ccc(C(=C2C=CC(=[N+](CC)Cc3cccc(S(=O)(=O)O)c3)C=C2)c2ccc(O)cc2S(=O)(=O)O)cc1 | 10µM | / | / | . | /
COc1ccc(C(=O)c2sc(NC(C)C)nc2N)cc1OC | / | . | . | 11.2µM | .
O=C(O)c1ccc2c(c1)C1C(Cl)C(Sc3ccccc3[N+](=O)[O-])CC1C(c1cccc([N+](=O)[O-])c1)N2 (configuration not stated) | . | . | . | . | 17.8µM
